In PubChem BioAssay AID1159580 (chemical genetic matrix, 2015):
Out of some 5,500 compounds screened, about 2,000 (36%) were called active. Not shown: some 18% with an inconclusive outcome. Cut-off read from the data, not from the text of the source: active = normalized growth mostly below about 0.91 (no sharp cut-off); inconclusive = no clear call, values can overlap the other calls; inactive = mostly above about 0.92. This is one part of the list.

Assay: chemical genetic growth profiling, strain panel (AID 1159580);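 note: tested at 20 µM; growth read once vehicle control cultures reached saturation at 30 °C; 1 = growth at the plate median or of vehicle wells; lower values mean less growth of the strain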
Details: S. cerevisiae deletion strains, growth OD

Measured: normalized growth

CC1(C)CC[C@@]2(C(=O)O)C(C1)C1=CCC3[C@@]4(C)CC[C@H](O)C(C)(C)C4CC[C@@]3(C)[C@]1(C)C[C@@H]2O (stereo not given in full)
active: locus YDL101C, strain DUN1, stronger effect = lower value 0.827 | locus YDR137W, strain rgp1, stronger effect = lower value 0.828 | locus YGL086W, strain mad1, stronger effect = lower value 1.22 [resistant] | locus YIR030C, strain dcg1, stronger effect = lower value 1.1 [resistant] | locus YKL009W, strain mrt4, stronger effect = lower value 1.16 [resistant] | locus YKL068W, stronger effect = lower value 1.19 [resistant] | locus YKL085W, strain MDH1 (second series), stronger effect = lower value 1.24 [resistant] | locus YKL085W, strain MDH1, stronger effect = lower value 1.24 [resistant] | locus YLR418C, strain cdc73, stronger effect = lower value 1.19 [resistant]
inactive: locus YAL013W, strain DEP1, stronger effect = lower value 1.02 | locus YAL021C, strain ccr4, stronger effect = lower value 1.01 | locus YAL026C, strain drs2, stronger effect = lower value 1.01 | locus YAL030W, strain snc1, stronger effect = lower value 1.01 | locus YBL061C, strain skt5, stronger effect = lower value 1.03 | locus YBR009C, strain hhf1, stronger effect = lower value 1.01 | locus YBR021W, strain FUR4, stronger effect = lower value 0.996 | locus YBR023C, strain chs3, stronger effect = lower value 1.02 | locus YBR171W, strain sec66, stronger effect = lower value 1.02 | locus YBR229C, strain ROT2, stronger effect = lower value 1.03 | locus YBR231C, strain swc5, stronger effect = lower value 1.03 | locus YBR279W, strain paf1, stronger effect = lower value 1.02 | locus YCL011C, strain gbp2, stronger effect = lower value 1.02 | locus YCL016C, strain dcc1, stronger effect = lower value 1.02 | locus YCL029C, strain bik1, stronger effect = lower value 0.992 | locus YCL061C, strain MRC1, stronger effect = lower value 1.01 | locus YCL069W, strain vba3, stronger effect = lower value 1.01 | locus YCR088W, strain abp1, stronger effect = lower value 1.01 | locus YDL005C, strain med2, stronger effect = lower value 1.01 | locus YDL035C, strain GPR1, stronger effect = lower value 1 | locus YDL040C, strain nat1, stronger effect = lower value 1.02 | locus YDL074C, strain BRE1, stronger effect = lower value 1 | locus YDL185W, strain tfp1, stronger effect = lower value 1.02 | locus YDL192W, strain arf1, stronger effect = lower value 1.05 | locus YDR001C, strain nth1, stronger effect = lower value 1.01 | locus YDR069C, strain doa4, stronger effect = lower value 1.05 | locus YDR101C, strain arx1, stronger effect = lower value 1.02 | locus YDR150W, strain NUM1, stronger effect = lower value 1.03 | locus YDR159W, strain sac3, stronger effect = lower value 0.953 | locus YDR162C, strain NBP2, stronger effect = lower value 1.01 | locus YDR195W, strain ref2 0.952 | locus YDR297W, strain sur2, stronger effect = lower value 1.01 | locus YDR318W, strain mcm21, stronger effect = lower value 1.03 | locus YDR334W, strain swr1, stronger effect = lower value 1.01 | locus YDR335W, strain msn5, stronger effect = lower value 1.02 | locus YDR388W, stronger effect = lower value 1.03 | locus YDR392W, strain spt3, stronger effect = lower value 1.01 | locus YDR502C, strain sam2, stronger effect = lower value 1.05 | locus YEL003W, strain gim4, stronger effect = lower value 1.03 | locus YEL037C, strain rad23, stronger effect = lower value 1.02 | locus YEL061C, strain CIN8 (second series), stronger effect = lower value 1.02 | locus YEL061C, strain CIN8, stronger effect = lower value 1.02 | locus YER015W, strain faa2, stronger effect = lower value 1.03 | locus YER016W, strain bim1, stronger effect = lower value 1 | locus YER110C, stronger effect = lower value 1.03 | locus YER111C, strain swi4, stronger effect = lower value 1.01 | locus YER155C, strain BEM2 (second series), stronger effect = lower value 1 | locus YER155C, strain BEM2, stronger effect = lower value 1.03 | locus YER167W, strain BCK2, stronger effect = lower value 1.04 | locus YFR010W, strain ubp6, stronger effect = lower value 1.04 | locus YGL078C, strain dbp3, stronger effect = lower value 1.03 | locus YGL167C, strain pmr1, stronger effect = lower value 1.01 | locus YGL173C, strain kem1, stronger effect = lower value 1.01 | locus YGL227W, strain vid30, stronger effect = lower value 1.01 | locus YGL240W, strain doc1, stronger effect = lower value 1 | locus YGL248W, strain PDE1, stronger effect = lower value 1.02 | locus YGL253W, strain hxk2, stronger effect = lower value 1.02 | locus YGR078C, strain PAC10, stronger effect = lower value 1.05 | locus YGR135W, strain pre9, stronger effect = lower value 1.05 | locus YGR252W, strain gcn5, stronger effect = lower value 1.07 | locus YHR013C, strain ard1, stronger effect = lower value 1.1 | locus YHR027C, strain rpn1, stronger effect = lower value 1.02 | locus YHR030C, strain SLT2, stronger effect = lower value 1.04 | locus YHR079C, strain IRE1 (second series), stronger effect = lower value 1.01 | locus YHR094C, strain hxt1, stronger effect = lower value 1.02 | locus YHR129C, strain ARP1, stronger effect = lower value 1.04 | locus YHR142W, strain chs7, stronger effect = lower value 1.03 | locus YHR200W, strain rpn10, stronger effect = lower value 1.04 | locus YIL066C, strain RNR3, stronger effect = lower value 1.05 | locus YIL073C, strain SPO22, stronger effect = lower value 1.15 | locus YIL125W, strain kgd1, stronger effect = lower value 1.02 | locus YJL092W, strain hpr5, stronger effect = lower value 1.01 | locus YJL095W, strain BCK1 (second series), stronger effect = lower value 1.01 | locus YJL095W, strain BCK1, stronger effect = lower value 0.973 | locus YJL115W, strain asf1, stronger effect = lower value 1.02 | locus YJL129C, strain trk1, stronger effect = lower value 1.02 | locus YJL134W, strain LCB3, stronger effect = lower value 1.02 | locus YJL154C, strain vps35, stronger effect = lower value 1 | locus YJL164C, strain tpk1, stronger effect = lower value 1.03 | locus YJL166W, strain qcr8, stronger effect = lower value 1.01 | locus YJL168C, strain set2, stronger effect = lower value 1.04 | locus YJL187C, strain SWE1 (second series), stronger effect = lower value 1.02 | locus YJL187C, strain SWE1, stronger effect = lower value 1.01 | locus YJR043C, strain POL32, stronger effect = lower value 1.02 | locus YKL160W, strain elf1, stronger effect = lower value 0.995 | locus YKL190W, strain CNB1, stronger effect = lower value 1.03 | locus YKR001C, strain vps1, stronger effect = lower value 1.03 | locus YKR026C, strain gcn3, stronger effect = lower value 0.988 | locus YKR091W, strain srl3, stronger effect = lower value 1.01 | locus YLL001W, strain dnm1, stronger effect = lower value 1.02 | locus YLL026W, stronger effect = lower value 1.01 | locus YLL041C, strain sdh2, stronger effect = lower value 1.01 | locus YLR027C, strain aat2, stronger effect = lower value 1.02 | locus YLR039C, strain RIC1, stronger effect = lower value 0.866 | locus YLR058C, strain SHM2, stronger effect = lower value 1.03 | locus YLR102C, strain apc9, stronger effect = lower value 1.02 | locus YLR221C, strain rsa3, stronger effect = lower value 1.02 | locus YLR258W, strain gsy2, stronger effect = lower value 1.01 | locus YLR262C, strain YPT6 (second series), stronger effect = lower value 0.871 | locus YLR262C, strain YPT6, stronger effect = lower value 0.827 | locus YLR268W, strain sec22, stronger effect = lower value 1.01 | locus YLR320W, strain mms22, stronger effect = lower value 1.02 | locus YLR330W, strain CHS5, stronger effect = lower value 1.03 | locus YLR342W, strain FKS1 (second series), stronger effect = lower value 0.97 | locus YLR342W, strain FKS1, stronger effect = lower value 1.02 | locus YLR357W, strain rsc2, stronger effect = lower value 1 | locus YLR370C, strain arc18, stronger effect = lower value 1.02 | locus YLR371W, strain rom2, stronger effect = lower value 1.01 | locus YLR384C, strain iki3, stronger effect = lower value 1.02 | locus YML016C, strain PPZ1, stronger effect = lower value 1.03 | locus YML032C, strain rad52, stronger effect = lower value 1.02 | locus YML120C, strain ndi1, stronger effect = lower value 1.02 | locus YML124C, strain tub3, stronger effect = lower value 1.05 | locus YMR058W, strain fet3, stronger effect = lower value 1.03 | locus YMR078C, strain ctf18, stronger effect = lower value 1.03 | locus YMR125W, strain sto1, stronger effect = lower value 1.03 | locus YMR129W, stronger effect = lower value 1.02 | locus YMR205C, strain PFK2, stronger effect = lower value 0.984 | locus YMR223W, strain ubp8, stronger effect = lower value 1.01 | locus YMR231W, strain pep5, stronger effect = lower value 1.01 | locus YMR307W, strain GAS1, stronger effect = lower value 0.909 | locus YNL067W, strain RPL9B, stronger effect = lower value 1.02 | locus YNL071W, strain lat1, stronger effect = lower value 1.01 | locus YNL128W, strain TEP1, stronger effect = lower value 0.874 | locus YNL153C, strain GIM3, stronger effect = lower value 1.02 | locus YNL209W, strain ssb2, stronger effect = lower value 1.03 | locus YNL233W, strain BNI4, stronger effect = lower value 1.03 | locus YNL248C, strain rpa49, stronger effect = lower value 1.01 | locus YNL250W, strain rad50, stronger effect = lower value 1.04 | locus YNL271C, strain bni1, stronger effect = lower value 1.02 | locus YNL298W, strain CLA4, stronger effect = lower value 1.02 | locus YNL307C, strain MCK1, stronger effect = lower value 1.05 | locus YNL322C, strain KRE1 (second series), stronger effect = lower value 0.998 | locus YNR049C, strain mso1, stronger effect = lower value 1.01 | locus YNR052C, strain pop2, stronger effect = lower value 1.03 | locus YOL006C, strain TOP1, stronger effect = lower value 1.17 | locus YOL012C, strain htz1 1.06 | locus YOL147C, strain pex11, stronger effect = lower value 1.03 | locus YOR001W, strain rrp6, stronger effect = lower value 1 | locus YOR061W, strain CKA2, stronger effect = lower value 1 | locus YOR069W, strain VPS5, stronger effect = lower value 1.01 | locus YOR070C, strain gyp1, stronger effect = lower value 1.03 | locus YOR080W, strain dia2, stronger effect = lower value 1.01 | locus YOR083W, strain WHI5, stronger effect = lower value 0.996 | locus YOR106W, strain vam3, stronger effect = lower value 1 | locus YOR136W, strain idh2, stronger effect = lower value 1.04 | locus YOR144C, strain elg1, stronger effect = lower value 1.03 | locus YOR184W, strain ser1, stronger effect = lower value 1 | locus YOR265W, strain rbl2, stronger effect = lower value 1.03 | locus YOR270C, strain vph1, stronger effect = lower value 1.11 | locus YOR290C, strain snf2, stronger effect = lower value 0.991 | locus YOR316C, strain cot1, stronger effect = lower value 1.03 | locus YPL051W, strain arl3, stronger effect = lower value 0.99 | locus YPL078C, strain atp4, stronger effect = lower value 1.02 | locus YPL106C, strain sse1, stronger effect = lower value 1.03 | locus YPL240C, strain hsp82, stronger effect = lower value 1.01 | locus YPR119W, strain clb2, stronger effect = lower value 1.03 | locus YPR141C, strain kar3, stronger effect = lower value 1.05 | locus YPR163C, strain tif3, stronger effect = lower value 1.05 | locus YPR167C, strain met16, stronger effect = lower value 1.04 | strain wtn01, stronger effect = lower value 1.05
